For some of these results: Results with a measured potency or affinity are listed apart.
Key:
Parameters in all cases: scale not given: direction of the effect not stated beside the values
[1] = molecular target: Protein translocase subunit SecA (Escherichia coli (strain K12)) (UniProt P10408); experiment: Assay to Identify E. coli SecA ATPase Inhibitors; assay type: functional; conditions: 30 µM
[2] = molecular target: T1, Ubiquitin-activating enzyme e1, putative (Leishmania donovani (strain BPK282A1)) (UniProt E9BSI1); experiment: Leishmania donovani Ubiquitin Activating Enzyme (LdE1); assay type: functional; conditions: 30 µM
T1 sequence (whole entry): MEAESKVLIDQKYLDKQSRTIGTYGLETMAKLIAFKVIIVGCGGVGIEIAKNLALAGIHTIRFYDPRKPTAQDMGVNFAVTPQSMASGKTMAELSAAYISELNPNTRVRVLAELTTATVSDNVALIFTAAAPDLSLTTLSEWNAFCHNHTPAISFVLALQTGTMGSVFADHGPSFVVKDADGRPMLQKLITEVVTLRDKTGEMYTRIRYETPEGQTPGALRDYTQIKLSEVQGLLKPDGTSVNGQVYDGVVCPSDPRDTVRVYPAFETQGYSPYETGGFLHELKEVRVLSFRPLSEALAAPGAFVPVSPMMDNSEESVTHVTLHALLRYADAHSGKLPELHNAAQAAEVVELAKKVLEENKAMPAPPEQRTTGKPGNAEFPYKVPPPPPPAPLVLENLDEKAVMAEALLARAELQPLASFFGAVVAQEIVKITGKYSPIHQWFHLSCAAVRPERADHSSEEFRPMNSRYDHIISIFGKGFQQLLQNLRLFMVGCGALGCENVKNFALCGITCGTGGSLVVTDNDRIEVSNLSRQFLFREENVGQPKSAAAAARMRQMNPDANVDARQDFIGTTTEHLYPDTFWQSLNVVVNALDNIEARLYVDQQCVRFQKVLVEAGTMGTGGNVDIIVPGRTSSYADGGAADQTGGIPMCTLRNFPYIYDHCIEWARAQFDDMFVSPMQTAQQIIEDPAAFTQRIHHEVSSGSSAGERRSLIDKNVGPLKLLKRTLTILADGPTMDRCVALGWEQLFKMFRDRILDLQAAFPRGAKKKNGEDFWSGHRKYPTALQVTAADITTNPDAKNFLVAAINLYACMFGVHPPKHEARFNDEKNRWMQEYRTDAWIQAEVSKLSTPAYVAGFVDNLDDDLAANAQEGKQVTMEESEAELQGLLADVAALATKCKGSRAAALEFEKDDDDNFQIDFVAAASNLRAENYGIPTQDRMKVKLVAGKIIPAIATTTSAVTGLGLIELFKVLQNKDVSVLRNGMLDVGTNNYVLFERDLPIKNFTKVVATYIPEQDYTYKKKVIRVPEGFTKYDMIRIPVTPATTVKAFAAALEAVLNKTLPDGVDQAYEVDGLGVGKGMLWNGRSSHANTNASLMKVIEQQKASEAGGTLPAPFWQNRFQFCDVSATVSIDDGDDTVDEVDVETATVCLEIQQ

[3] = molecular target: AMP-activated protein kinase, AMPK (Homo sapiens) (UniProt P54646+O43741+P54619+Q9UGJ0+Q9Y478+Q13131+Q9UGI9); experiment: AMP-dependent Kinase enzyme assay. An in vitro enzyme assay that detects ADP turnover that is directly proportional to AMPK activity. This uses naive AMPK that is activated during the assay with MK-8722; assay type: functional; conditions: 30 µM
[4] = molecular target: Sialic acid-binding Ig-like lectin 9 (Homo sapiens) (UniProt Q9Y336); experiment: Hs-Siglec9 ALPHAscreen SOP 20170721; conditions: 10 µM
Trypanosoma cruzi = experiment: Trypanosoma cruzi phosphomannomutase and mannose-1-phosphate guanylyltransferase assay; assay type: functional; conditions: 10 µM
[5] = molecular target: T2, Arginase-2, mitochondrial (Homo sapiens) (UniProt P78540); experiment: in vitro enzyme assay to detect the production of urea directly proportional to the activity of Arginase II; assay type: functional; conditions: 33.3 µM; further: in the data most compounds retested in dose-response had high values
T2 sequence (whole entry): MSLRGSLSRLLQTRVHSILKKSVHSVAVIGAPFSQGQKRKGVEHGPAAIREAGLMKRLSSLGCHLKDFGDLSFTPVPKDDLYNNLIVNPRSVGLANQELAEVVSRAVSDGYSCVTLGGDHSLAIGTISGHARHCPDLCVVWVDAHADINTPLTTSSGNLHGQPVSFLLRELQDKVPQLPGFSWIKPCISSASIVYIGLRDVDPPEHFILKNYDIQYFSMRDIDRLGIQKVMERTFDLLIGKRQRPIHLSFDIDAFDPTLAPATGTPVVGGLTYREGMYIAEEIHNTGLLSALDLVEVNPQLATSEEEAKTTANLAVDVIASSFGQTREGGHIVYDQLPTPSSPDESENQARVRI

[6] = molecular target: T3, Proteasome subunit beta (Trypanosoma cruzi) (UniProt O96673); experiment: Trypanosoma cruzi proteasome chymotrypsin-like activity (TcProtChymo) assay.; further: in the data most compounds retested in dose-response had high values; assay type: functional; conditions: 9.37 µM
T3 sequence (whole entry): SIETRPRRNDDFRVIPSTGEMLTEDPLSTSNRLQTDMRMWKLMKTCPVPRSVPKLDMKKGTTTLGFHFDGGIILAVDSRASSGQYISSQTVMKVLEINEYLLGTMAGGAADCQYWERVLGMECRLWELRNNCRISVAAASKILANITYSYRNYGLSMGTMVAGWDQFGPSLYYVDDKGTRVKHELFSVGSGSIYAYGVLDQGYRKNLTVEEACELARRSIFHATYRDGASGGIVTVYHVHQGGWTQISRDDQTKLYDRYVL

Homo sapiens = species: Homo sapiens; experiment: To identify inhibition of the IFN signalling (Jak-Stat) pathway via expression of an eGFP reporter gene under the control of an IFN-stimulated response element (ISRE) containing MxA promoter.; assay type: functional; conditions: 30 µM
[7] = molecular target: T4, Tyrosyl-tRNA synthetase, putative (Trypanosoma cruzi (strain CL Brener)) (UniProt Q4DSP6); experiment: Trypanosoma cruzi tyrosyl tRNA synthetase (TcYRS) _High Tyrosine SOP; assay type: functional; conditions: 30 µM; further: in the data most compounds retested in dose-response had high values
T4 sequence (whole entry): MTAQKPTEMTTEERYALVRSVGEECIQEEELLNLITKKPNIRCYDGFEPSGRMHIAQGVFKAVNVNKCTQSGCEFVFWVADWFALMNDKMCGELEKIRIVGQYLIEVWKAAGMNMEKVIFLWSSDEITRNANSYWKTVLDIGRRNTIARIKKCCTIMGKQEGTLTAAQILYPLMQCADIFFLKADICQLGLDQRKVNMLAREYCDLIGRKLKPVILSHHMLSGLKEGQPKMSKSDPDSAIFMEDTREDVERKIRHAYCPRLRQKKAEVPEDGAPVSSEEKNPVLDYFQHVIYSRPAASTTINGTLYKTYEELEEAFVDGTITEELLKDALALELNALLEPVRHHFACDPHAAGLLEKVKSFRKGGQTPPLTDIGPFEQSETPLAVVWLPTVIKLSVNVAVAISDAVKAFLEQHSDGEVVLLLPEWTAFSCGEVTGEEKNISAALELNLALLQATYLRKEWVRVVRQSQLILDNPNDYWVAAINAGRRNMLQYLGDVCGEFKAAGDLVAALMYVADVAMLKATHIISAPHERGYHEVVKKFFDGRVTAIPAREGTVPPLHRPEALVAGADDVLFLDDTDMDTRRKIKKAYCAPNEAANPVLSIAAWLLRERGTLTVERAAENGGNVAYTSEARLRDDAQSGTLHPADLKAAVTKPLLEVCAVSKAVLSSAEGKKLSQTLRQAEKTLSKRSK

[8] = molecular target: T4, Tyrosyl-tRNA synthetase, putative (Trypanosoma cruzi (strain CL Brener)); experiment: Trypanosoma cruzi tyrosyl tRNA synthetase (TcYRS) SOP; assay type: functional; conditions: 30 µM
[9] = molecular target: Chromo domain-containing protein 1 (Saccharomyces cerevisiae (strain ATCC 204508 / S288c) (Baker's yeast)) (UniProt P32657); experiment: ScCHD-1 Enzyme Inhibition Assay; assay type: functional; conditions: 30 µM; further: in the data most compounds retested in dose-response had high values
Sequence of Chromo domain-containing protein 1 (Saccharomyces cerevisiae (strain ATCC 204508 / S288c) (Baker's yeast)) (P32657 whole entry, the tested form may be a part): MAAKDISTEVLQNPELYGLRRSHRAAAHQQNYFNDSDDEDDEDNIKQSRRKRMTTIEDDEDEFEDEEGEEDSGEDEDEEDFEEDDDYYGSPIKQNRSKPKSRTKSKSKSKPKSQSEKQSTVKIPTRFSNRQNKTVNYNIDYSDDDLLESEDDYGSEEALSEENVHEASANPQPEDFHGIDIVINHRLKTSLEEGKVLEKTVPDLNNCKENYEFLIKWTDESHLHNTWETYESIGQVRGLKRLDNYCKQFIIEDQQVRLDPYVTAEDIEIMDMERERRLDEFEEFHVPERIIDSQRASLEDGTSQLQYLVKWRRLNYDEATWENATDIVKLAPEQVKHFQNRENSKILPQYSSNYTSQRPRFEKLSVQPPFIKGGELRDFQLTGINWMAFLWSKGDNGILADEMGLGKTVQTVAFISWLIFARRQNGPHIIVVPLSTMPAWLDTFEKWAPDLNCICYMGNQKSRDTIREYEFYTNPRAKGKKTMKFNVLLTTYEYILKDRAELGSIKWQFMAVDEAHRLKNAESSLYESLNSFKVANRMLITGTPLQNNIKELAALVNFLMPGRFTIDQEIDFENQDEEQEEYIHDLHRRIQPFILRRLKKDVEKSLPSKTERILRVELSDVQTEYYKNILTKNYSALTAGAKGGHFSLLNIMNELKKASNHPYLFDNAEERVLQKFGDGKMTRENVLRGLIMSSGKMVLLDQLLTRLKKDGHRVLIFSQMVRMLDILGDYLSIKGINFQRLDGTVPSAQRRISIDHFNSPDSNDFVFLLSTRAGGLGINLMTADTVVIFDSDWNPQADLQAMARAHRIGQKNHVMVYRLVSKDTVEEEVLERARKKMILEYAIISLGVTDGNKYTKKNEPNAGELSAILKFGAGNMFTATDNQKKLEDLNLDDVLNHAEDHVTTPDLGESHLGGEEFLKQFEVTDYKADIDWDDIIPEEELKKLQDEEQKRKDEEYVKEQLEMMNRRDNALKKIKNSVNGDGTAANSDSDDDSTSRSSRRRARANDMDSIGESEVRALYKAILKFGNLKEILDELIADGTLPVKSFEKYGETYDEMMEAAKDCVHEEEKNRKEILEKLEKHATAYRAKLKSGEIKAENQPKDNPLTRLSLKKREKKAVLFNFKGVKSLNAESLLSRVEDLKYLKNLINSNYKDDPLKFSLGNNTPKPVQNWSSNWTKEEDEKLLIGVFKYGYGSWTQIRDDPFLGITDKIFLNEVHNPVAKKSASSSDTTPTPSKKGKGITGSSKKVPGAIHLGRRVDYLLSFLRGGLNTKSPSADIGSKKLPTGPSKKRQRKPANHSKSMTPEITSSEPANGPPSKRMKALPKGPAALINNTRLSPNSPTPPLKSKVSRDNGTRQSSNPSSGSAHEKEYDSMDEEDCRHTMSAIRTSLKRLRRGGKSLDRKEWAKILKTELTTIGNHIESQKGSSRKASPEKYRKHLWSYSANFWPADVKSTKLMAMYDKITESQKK

Sequence of Protein translocase subunit SecA (Escherichia coli (strain K12)) (P10408 whole entry): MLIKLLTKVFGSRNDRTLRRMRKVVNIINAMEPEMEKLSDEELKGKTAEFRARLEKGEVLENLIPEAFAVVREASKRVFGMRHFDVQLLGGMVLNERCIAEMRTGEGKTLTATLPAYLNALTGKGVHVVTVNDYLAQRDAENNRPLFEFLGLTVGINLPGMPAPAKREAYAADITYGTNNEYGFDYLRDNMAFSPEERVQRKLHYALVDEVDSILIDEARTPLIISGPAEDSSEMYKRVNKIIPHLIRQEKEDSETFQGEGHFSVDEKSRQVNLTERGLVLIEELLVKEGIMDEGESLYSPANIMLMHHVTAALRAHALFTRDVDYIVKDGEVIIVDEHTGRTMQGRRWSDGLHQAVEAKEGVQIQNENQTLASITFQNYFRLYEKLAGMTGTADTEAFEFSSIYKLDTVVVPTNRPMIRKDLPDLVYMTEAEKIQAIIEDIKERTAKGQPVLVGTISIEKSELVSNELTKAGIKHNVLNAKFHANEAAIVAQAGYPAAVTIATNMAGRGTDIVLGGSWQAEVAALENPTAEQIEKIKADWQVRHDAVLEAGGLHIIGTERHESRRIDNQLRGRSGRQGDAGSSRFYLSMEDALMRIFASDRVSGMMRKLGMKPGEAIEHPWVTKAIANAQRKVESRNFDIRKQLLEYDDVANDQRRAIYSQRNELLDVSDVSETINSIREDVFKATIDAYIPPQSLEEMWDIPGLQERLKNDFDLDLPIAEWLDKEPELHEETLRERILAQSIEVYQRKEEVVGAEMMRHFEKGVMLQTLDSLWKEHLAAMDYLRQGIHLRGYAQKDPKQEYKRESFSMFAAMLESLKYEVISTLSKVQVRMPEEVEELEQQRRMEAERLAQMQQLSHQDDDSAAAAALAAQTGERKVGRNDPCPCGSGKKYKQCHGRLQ
Sequence of Sialic acid-binding Ig-like lectin 9 (Homo sapiens) (Q9Y336 whole entry): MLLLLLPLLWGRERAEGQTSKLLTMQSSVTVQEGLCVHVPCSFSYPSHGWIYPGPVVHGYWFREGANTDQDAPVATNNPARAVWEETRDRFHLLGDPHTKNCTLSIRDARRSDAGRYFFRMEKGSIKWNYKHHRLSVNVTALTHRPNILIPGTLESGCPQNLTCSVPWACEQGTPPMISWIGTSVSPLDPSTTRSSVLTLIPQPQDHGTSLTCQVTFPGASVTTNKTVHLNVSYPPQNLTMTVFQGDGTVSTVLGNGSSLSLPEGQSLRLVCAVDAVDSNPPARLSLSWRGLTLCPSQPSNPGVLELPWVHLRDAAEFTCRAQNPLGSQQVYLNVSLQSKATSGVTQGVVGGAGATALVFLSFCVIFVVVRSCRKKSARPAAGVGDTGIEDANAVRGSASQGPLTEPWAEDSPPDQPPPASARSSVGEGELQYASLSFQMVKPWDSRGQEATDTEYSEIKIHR

Row | Compound | Percent Effect [1] | Percent Effect [2] | Percent Effect [3] | Percent Effect [4] | Percent Effect (Trypanosoma cruzi) | Percent Effect [5] | Percent Effect [6] | Percent Effect (Homo sapiens) | Percent Effect [7] | Percent Effect [8] | Percent Effect [9]
1 | CCN(C)c1ncnc2c1CCN(Cc1csc(C)n1)CC2 | -0.747% | 8.11% | 4.65% | 2.61% | -1.07% | 4.78% | 25.1% | -16.4% | 6.49% | 15.4% | -2.96%
2 | Cc1ccc(CC(=O)NCCCNS(C)(=O)=O)cc1 | -0.957% | 13.9% | 3.16% | 0.198% | -2.56% | -1.94% | 14.8% | -1.21% | 6.25% | 15.2% | -16.2%
3 | CC(C)COCc1cncc2c1CCN(Cc1cnn(C)c1)C2 | -5.06% | 7.79% | 2.31% | 5.43% | -0.688% | -29% | 4.16% | -12.6% | 7.53% | 11.1% | 133%
4 | COC(=O)C(NC(=O)c1ccco1)c1cc(F)ccc1F (stereo unspecified) | -3.29% | 5.2% | 19.7% | 11.4% | 6.93% | -0.712% | 9.46% | -16.9% | 1.94% | 14.6% | -8.66%
5 | CCC(C)[C@H](NC(=O)c1cc(Br)ccc1-n1cnnn1)C(=O)OC (stereo partly specified) | -3% | -1.33% | -6.14% | -6.61% | -2.36% | -11.1% | 2.03% | -0.401% | -19.1% | -17.9% | 0.0287%
6 | Cc1ccc(C(=O)O)cc1S(=O)(=O)Nc1nn(-c2ccccc2)cc1C | -5.95% | 2.74% | 9.77% | 0.854% | -5.09% | 0.455% | 17.6% | 17.3% | -10.8% | -17.5% | -5.76%
7 | Cc1nn(C)cc1CN1CCC(C2Nc3ccccc3S(=O)(=O)N2)CC1 (stereo unspecified) | -3.36% | 6.76% | 11.9% | 2.59% | -1.78% | 0.232% | 7.49% | -1.1% | 6.45% | 14.3% | -9.41%
8 | CC(C)Oc1cccc(C(=O)C2CCCN(C(=O)c3ccccn3)C2)c1 (stereo unspecified) | -2.58% | 0% | -1.81% | 4.35% | -2.12% | -1.91% | 14.3% | 5% | 0.529% | 2.44% | -1.58%
9 | CCOc1ncccc1C(=O)N1CCCCC1c1nccs1 (stereo unspecified) | -4.08% | 2.7% | -17.5% | 15.7% | 2.55% | -7.62% | -2.7% | 10.1% | 4.43% | 11.1% | -9.25%
10 | COc1cccc(CCNC(=O)CN2CCCC2c2noc(C)n2)c1 (stereo unspecified) | -2.79% | 8.11% | 1.21% | -0.359% | -5.48% | 7.21% | 2.51% | 20.8% | 7.92% | 11% | -1.21%
11 | Cc1cc(F)ccc1S(=O)(=O)NCc1cccc(C(=O)N2CCCC2)c1 | -5.18% | 15.6% | 2.25% | 0.935% | 2.64% | -12% | 2.34% | 26.5% | 6.67% | 9.41% | -12.9%
